Measurements published in the supplement of paper PMC12067926.

Legend:
Assay in all cases: relative growth (AUC of 72 h growth curve relative to DMSO control, dAUC) (ratio); higher = more growth (less inhibition), active = hit call of the paper
Settings in all cases: 20 µM;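 active = growth AUC significantly below the DMSO wells by Dunnett test; inactive = the rest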
[1] = system: Aeromonas 1 (Aeromonas sp. AE235)
Summary of the method: (§1)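 Relative growth (dAUC) is the spline-integrated area under the growth curve divided by the mean of the DMSO-only control wells. Cultures were isolates from Icelandic stream sediments and Silwood Park soil, plus whole sediment communities, grown to carrying capacity in Luria–Bertani medium and diluted 1:100 into 96-well plates containing each chemical at 20 µM (1% DMSO). A600 was read hourly for 72 h on a plate reader, with brief shaking before each read, and values were averaged over three biological replicates.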

[2] = system: Aeromonas 2 (Aeromonas sobria)
Summary of the method: as §1

[3] = system: Aeromonas 3 (Aeromonas popoffii)
Summary of the method: as §1

[4] = system: Argrobacterium 1 (Agrobacterium sp.)
Summary of the method: as §1

[5] = system: Arthrobacter 1 (Arthrobacter humicola)
Summary of the method: as §1

[6] = system: Arthrobacter 2 (Arthrobacter humicola)
Summary of the method: as §1

[7] = system: Arthrobacter 3 (Arthrobacter sp.)
Summary of the method: as §1

[8] = system: Community 4
Summary of the method: as §1

[9] = system: Community 6
Summary of the method: as §1

[10] = system: Community 7
Summary of the method: as §1

[11] = system: Community 8
Summary of the method: as §1

[12] = system: Community 9
Summary of the method: as §1

[13] = system: Flavobacterium 1 (Flavobacterium glaciei)
Summary of the method: as §1

[14] = system: Flavobacterium 2 (Flavobacterium succinicans)
Summary of the method: as §1

[15] = system: Hymenobacter 1 (Hymenobacter glaciei)
Summary of the method: as §1

[16] = system: Microbacterium 1 (Microbacterium arborescens)
Summary of the method: as §1

[17] = system: Neobacillus 1 (Neobacillus soli)
Summary of the method: as §1

[18] = system: Oryzobacter 1 (Oryzobacter terrae)
Summary of the method: as §1

[19] = system: Paenibacillus 1 (Paenibacillus castaneae)
Summary of the method: as §1

Measured: relative growth

COc1cccc(C(=O)NN(C(=O)c2cc(C)cc(C)c2)C(C)(C)C)c1C
inactive: [1] 0.951 | [2] 0.969 | [3] 0.979 | [4] 0.982 | [5] 0.98 | [6] 0.884 | [7] 1.02 | [8] 0.822 | [9] 0.89 | [10] 1.12 | [11] 1.03 | [12] 0.893 | [13] 0.818 | [14] 0.92 | [15] 0.923 | [16] 0.977 | [17] 0.914 | [18] 1.06 | [19] 0.926

CCc1cccc(C)c1N(C(=O)CCl)[C@@H](C)COC
inactive: [1] 1.01 | [2] 0.962 | [3] 0.992 | [4] 1 | [5] 1.08 | [6] 0.89 | [7] 1.02 | [8] 1.01 | [9] 0.968 | [10] 1.12 | [11] 1.05 | [12] 0.948 | [13] 0.984 | [14] 0.967 | [15] 1.04 | [16] 1.04 | [17] 0.981 | [18] 1.06 | [19] 0.974

CC1(C)C(C=C(Cl)Cl)C1C(=O)OC(C#N)c1ccc(F)c(Oc2ccccc2)c1 (centres undefined)
inactive: [1] 0.997 | [2] 1 | [3] 1.07 | [4] 1.03 | [5] 1.19 | [6] 0.879 | [7] 0.946 | [8] 0.954 | [9] 0.928 | [10] 0.868 | [11] 1.06 | [12] 0.995 | [13] 1.02 | [14] 0.998 | [15] 1.03 | [16] 1.04 | [17] 0.981 | [18] 1.14 | [19] 0.826

CCc1cnc(C2=NC(C)(C(C)C)C(=O)N2)c(C(=O)O)c1 (centres undefined)
inactive: [1] 0.969 | [2] 0.981 | [3] 1 | [4] 0.95 | [5] 0.895 | [6] 0.959 | [7] 0.932 | [8] 1.03 | [9] 1.04 | [10] 1.05 | [11] 1.03 | [12] 0.98 | [13] 0.988 | [14] 1.03 | [15] 1.09 | [16] 1.04 | [17] 1.01 | [18] 0.96 | [19] 1.02

Cc1cc(C2CC2)nc(Nc2ccccc2)n1
inactive: [1] 1.01 | [2] 0.948 | [3] 1.05 | [4] 0.93 | [5] 0.989 | [6] 0.898 | [8] 0.978 | [9] 1 | [10] 0.89 | [11] 1.05 | [12] 0.939 | [13] 0.951 | [14] 0.86 | [15] 1.1 | [16] 1.05 | [17] 0.946 | [18] 1.04
active: [7] 0.542 | [19] 0.619

Cc1cc(C(C#N)c2ccc(Cl)cc2)c(Cl)cc1NC(=O)c1cc(I)cc(I)c1O (centres undefined)
inactive: [1] 0.979 | [3] 0.96 | [4] 0.833 | [10] 0.817 | [11] 0.725 | [16] 0.99
active: [2] 0.788 | [5] 0.0129 | [6] 0.011 | [7] 0.0114 | [8] 0.631 | [9] 0.454 | [12] 0.394 | [13] 0.0126 | [14] 0.794 | [15] 0.00496 | [17] 0.729 | [18] 0.00516 | [19] 0.325

CCC(=O)Nc1ccc(Cl)c(Cl)c1
inactive: [1] 0.948 | [2] 0.953 | [3] 0.955 | [4] 0.923 | [5] 1.12 | [6] 1 | [7] 1.02 | [8] 1.07 | [9] 1.01 | [10] 0.951 | [11] 1.06 | [12] 1.03 | [13] 1.02 | [14] 0.965 | [15] 0.981 | [16] 1.02 | [17] 0.962 | [18] 1.02 | [19] 0.968

CC[C@H](C)[C@H]1O[C@]2(C=C[C@@H]1C)C[C@@H]1C[C@@H](C/C=C(\C)[C@@H](O[C@H]3C[C@H](OC)[C@@H](O[C@H]4C[C@H](OC)[C@@H](O)[C@H](C)O4)[C@H](C)O3)[C@@H](C)/C=C/C=C3\CO[C@@H]4[C@H](O)C(C)=C[C@@H](C(=O)O1)[C@]34O)O2.CO[C@H]1C[C@H](O[C@H]2[C@H](C)O[C@@H](O[C@@H]3/C(C)=C/C[C@@H]4C[C@@H](C[C@]5(C=C[C@H](C)[C@@H](C(C)C)O5)O4)OC(=O)[C@@H]4C=C(C)[C@@H](O)[C@H]5OC/C(=C\C=C\[C@@H]3C)[C@]54O)C[C@@H]2OC)O[C@@H](C)[C@@H]1O
inactive: [1] 0.949 | [2] 0.927 | [3] 1.06 | [4] 1.11 | [8] 0.808 | [10] 1.17 | [11] 0.963 | [14] 0.975 | [15] 0.9 | [16] 0.963 | [17] 0.893
active: [5] 0.181 | [6] 0.00817 | [7] 0.16 | [9] 0.662 | [12] 0.624 | [13] 0.139 | [18] 0.286 | [19] 0.317

Fc1ccc([C@]2(Cn3cncn3)O[C@H]2c2ccccc2Cl)cc1 (racemic)
inactive: [1] 0.946 | [2] 0.979 | [3] 0.974 | [4] 0.985 | [5] 0.883 | [6] 0.947 | [7] 0.856 | [8] 0.965 | [9] 1.05 | [10] 1.15 | [11] 1.04 | [12] 0.984 | [13] 0.944 | [14] 0.938 | [15] 0.943 | [16] 1.01 | [17] 0.963 | [18] 1.13 | [19] 0.92

CC(C)(C)[C@@H](O)[C@H](Oc1ccc(Cl)cc1)n1cncn1
inactive: [1] 1.02 | [2] 1.04 | [3] 1.03 | [4] 1.03 | [5] 1.15 | [6] 1.1 | [7] 1.02 | [8] 1.14 | [9] 1.12 | [10] 0.988 | [11] 1.02 | [12] 1.09 | [13] 1.01 | [14] 1.02 | [15] 1.05 | [16] 0.963 | [17] 1.04 | [18] 1.02 | [19] 1.12

COCC(=O)N(c1c(C)cccc1C)C(C)C(=O)OC (centres undefined)
inactive: [1] 1.03 | [2] 1.04 | [3] 1.04 | [4] 1.01 | [5] 0.944 | [6] 0.862 | [7] 0.994 | [8] 1.05 | [9] 1.03 | [10] 1.08 | [11] 0.993 | [12] 1.09 | [13] 0.939 | [14] 0.99 | [15] 1.03 | [16] 1.02 | [17] 0.986 | [18] 1.01 | [19] 1.03

CNC(=O)Oc1cccc(/N=C/N(C)C)c1
inactive: [1] 1 | [2] 0.973 | [3] 0.975 | [4] 0.977 | [5] 0.93 | [6] 0.951 | [7] 1.1 | [8] 0.984 | [9] 0.995 | [10] 1.15 | [11] 1.03 | [12] 1.07 | [13] 0.984 | [14] 0.99 | [15] 0.815 | [16] 1.02 | [17] 0.97 | [18] 1.05 | [19] 0.96

C/C(=N\C#N)N(C)Cc1ccc(Cl)nc1
inactive: [1] 0.986 | [2] 1.01 | [3] 1.04 | [4] 0.965 | [5] 1.03 | [6] 0.972 | [7] 0.973 | [8] 1 | [9] 1.05 | [10] 1.02 | [11] 1.05 | [12] 0.986 | [13] 0.92 | [14] 1.02 | [15] 0.997 | [16] 0.997 | [17] 0.993 | [18] 1.07 | [19] 1.06

CC(C)(C)C(O)(CCc1ccc(Cl)cc1)Cn1cncn1 (centres undefined)
1.41: [18]
inactive: [1] 0.916 | [2] 0.917 | [3] 1.01 | [4] 0.949 | [8] 0.913 | [9] 0.878 | [10] 0.983 | [11] 0.995 | [12] 0.862 | [14] 0.816 | [15] 1.04 | [16] 1 | [17] 0.945 | [19] 0.808
active: [5] 0.544 | [6] 0.232 | [7] 0.39 | [13] 0.671

CC1(C(=O)Nc2ccc(O)c(Cl)c2Cl)CCCCC1
inactive: [1] 0.972 | [2] 0.983 | [3] 0.993 | [4] 0.983 | [5] 0.846 | [6] 1.02 | [7] 0.984 | [8] 0.977 | [9] 0.984 | [10] 1 | [11] 0.942 | [12] 1.1 | [13] 0.982 | [14] 0.979 | [16] 0.995 | [17] 0.99 | [18] 1.04 | [19] 0.954
active: [15] 0.654

CN(C)C(CSS(=O)(=O)O)CSS(=O)(=O)O
inactive: [1] 0.987 | [2] 0.976 | [3] 0.992 | [4] 0.997 | [5] 1.02 | [6] 1.04 | [7] 1.04 | [8] 1.04 | [9] 0.914 | [10] 1 | [11] 1.02 | [12] 0.942 | [13] 1.09 | [14] 1 | [15] 1.07 | [16] 1.06 | [17] 1 | [18] 1.13 | [19] 0.935
